“And” between values parts separate entries of the source, which are not always exact repeats. Identical values can stand only once. Inconclusive results are not listed. Unmarked numbers belong to inactive results. The source made the active and inactive calls. Calls follow the shape of the dose curve; as a rule, active = well fitted activation curve with a large enough effect in the repeat runs; inconclusive = weak or mixed curves; inactive = flat fitted curve, though single readings scatter.
assay: A CellTox Green Cytotoxicity Assay to monitor cytotoxicity in HEK293 cells - 8 hour (AID 1224884); details: CellTox Green fluorescence; series mostly up to 76.8 µM; cytotoxicity increase: at the top concentration; also: nearly all actives have a fitted effect of over 35% in size
Source text: National Center for Advancing Translational Sciences [NCATS]
NIH Chemical Genomics Center [NCGC]
U.S. Environmental Protection Agency [EPA]
National Institutes of Environmental Health Sciences [NIEHS]
National Toxicology Program [NTP]
Cell-based models are critical for drug discovery. Determining the natural cytotoxic effects resulting from test compounds is an essential research activity. A CellTox Green Cytotoxicity Assay to monitor cytotoxicity in real time of continues cell culture during 40 hours of the compound treatment was used to screen Tox21 10K library compounds in Hek293 cells. CellTox Green Cytotoxicity Assay is a nonlytic, homogeneous, biofluorescent method to measure cytotoxicity in cell culture after experimental manipulation. The assay system uses a proprietary asymmetric cyanine dye that is excluded from viable cells but preferentially stains the dead cell's DNA. […] Viable cells produce no appreciable increases in fluorescence. Therefore, the fluorescence signal produced by the binding interaction with dead cell DNA is proportional to cytotoxicity.
The mixture of Hek293 cell suspension and reagents were dispensed at 600cells/6 ul/well in 1536-well tissue culture treated black solid bottom plates using a Multidrop dispenser. After the assay plates were incubated at a 37 C/5% CO2 incubator for 5 hours, 23 nL of compounds dissolved in DMSO, positive and negative controls was transferred to the assay plate by a pintool work station. The plates were incubated at 37 C for 40 hours. The fluorescence intensity were measured at 0h, 8h, 16h, 24h, 32h and 40h time points using ViewLux plate reader during compound treatment.
% is scaled to controls: 0 for no effect and ±100 for the full control effect; potency is read from the fitted curve at half-maximal effect.

Structure (SMILES) | cytotoxicity increase | Potency
CCCC/C=C/CCCCO | 9.82% | 
[O-][n+]1ccccc1SSc1cccc[n+]1[O-] |  | 10.4 µM (active)
Cc1cccc(N(C)C(=S)Oc2ccc3c(c2)C2CCC3C2)c1 (stereo not given) | -10.3% [at 35.3 µM] | 
NNc1nc(-c2ccc(N)cc2)cs1 | -14.9% | 
CCCCCCCCCCCCCC[P+](CCCC)(CCCC)CCCC (tested in a mixture with another compound) |  | 19.6 µM (active)
CCCC(C)c1ccccc1O (stereo not given) | 21.2% | 
CCc1cc(Cc2cc(CC)cc(C(C)(C)C)c2O)c(O)c(C(C)(C)C)c1 | 21.5% | 
O=c1[nH]sc2cc(Cl)ccc12 | -0.609% [at 35.3 µM] | 
Clc1ccc2nsnc2c1NC1=NCCN1 | -2.72% [at 35.3 µM] | 
Oc1ccc2c(c1)-c1ccccc1C2 | 18.7% | 
C/C=C(\C)C(=O)OCc1ccccc1 | -0.4% | 
N#CC1(c2ccc(F)cc2)CCC(=O)CC1 | 3.43% [at 35.3 µM] | 
O=C1CCCCCN1SSN1CCCCCC1=O | 0.0698% | 
C=C(C)C(=O)OCC(O)COc1ccc(C(C)(C)c2ccc(OCC(O)COC(=O)C(=C)C)cc2)cc1 (stereo not given) | -3.99% | 
Cc1nc(-c2ccc3c(c2)CCN(CCC2CCC(NC(=O)/C=C/c4ccc(F)cc4)CC2)CC3)no1 (stereo not given) | -5.56% [at 35.3 µM] | 
O=C(NO)C1(NS(=O)(=O)c2ccc(Oc3ccc(F)cc3)cc2)CCOCC1 | 1.08% | 
O=[N+]([O-])c1cc(Cl)c(Cl)c(Cl)c1Cl | 8.74% | 
Cc1onc(-c2ccccc2Cl)c1C(=O)N[C@@H]1C(=O)N2[C@@H]1SC(C)(C)[C@@H]2C(=O)O | -0.574% [at 35.3 µM] | 
CC(C)(C)NC(=O)[C@@H]1C[C@@H]2CCCC[C@@H]2CN1C[C@@H](O)[C@H](Cc1ccccc1)NC(=O)[C@H](CC(N)=O)NC(=O)c1ccc2ccccc2n1 | 5.62% | 
[Cl][Bi]([Cl])([c]1ccccc1)([c]1ccccc1)[c]1ccccc1 |  | 43.4 µM (active)

Structure (SMILES) | cytotoxicity increase | Potency
C1CCCC1 | 1.54% | 
Cc1cc(C2CCCCC2)n(O)c(=O)c1 | -12.4% [at 35.3 µM] | 
C/C(=C(/OCCOc1ccc(Cl)cc1)c1ccc(Cl)cc1Cl)n1ccnc1 | -8.87% [at 35.3 µM] | 
C[C@]12CCC(=O)C=C1CC[C@@H]1[C@@H]2[C@@H](O)C[C@@]2(C)[C@H]1CC[C@]2(O)C(=O)COC(=O)CCC(=O)O | -1.48% [at 35.3 µM] | 
O=C(Oc1cccc2cccnc12)c1ccccc1 | 1.82% [at 35.3 µM] | 
NC(=NCCCCCCN=C(N)/N=C(\N)Nc1ccc(Cl)cc1)/N=C(\N)Nc1ccc(Cl)cc1 |  | 35.3 µM (active) and 54.6 µM (active)
On1ccccc1=S | 6.5% | 
C/C=C1/C(=O)C[C@H]2[C@@H]3CCC4=CC(=O)CC[C@]4(C)[C@H]3CC[C@]12C | 3.54% | 
CCN(Cc1cccnc1)C(=O)c1cccc(Cl)c1[C@]1(C)C(=O)N(Cc2ccc(OC)cc2OC)c2ccc(Cl)cc21 | 10.7% | 
CCN1/C(=C/C=C/c2sc3ccccc3[n+]2CC)Sc2ccccc21 | -9.76% [at 15.8 µM] | 
Cc1cc(=O)oc2cc(N(C)C)ccc12 | 8.87% | 
C[n+]1cc2c3c(ccc2c2ccc4cc5c(cc4c21)OCO5)OCO3 | 16.5% [at 15.8 µM] | 
O=C1C=CC(=O)N1c1ccc(Cc2ccc(N3C(=O)C=CC3=O)cc2)cc1 |  | 54.9 µM (active)
CCc1oc2ccccc2c1C(=O)c1cc(Br)c(O)c(Br)c1 | -4.39% [at 35.3 µM] | 
O=[N+]([O-])c1ccccc1Nc1ccccc1 | -8.58% | 
NNc1nc(-c2ccc([N+](=O)[O-])cc2)cs1 | -13.8% | 
Oc1cccc2cc3cccc(O)c3c(O)c12 | -9.03% | 
N=C1N=C(N)c2cc3ccccc3cc21 |  | 54.9 µM (active)
CN(C)c1ccc(SC#N)cc1 | -4.02% | 
Nc1nc2ccccc2n1Cc1ccc(F)cc1 | 10.6% [at 35.3 µM] | 
